From PubChem BioAssay (Tox21)
Results filed as inconclusive are left out. Activity calls are given as the source filed them. Unless noted, calls come from the whole dose curve; as a rule, active = well fitted curve in the direction sought with a large enough effect in the repeat runs; inconclusive = weak or mixed curves; inactive = no such curve, though single readings can be large; an effect the other way counts as inactive or inconclusive.

Columns and labels:
[1] = qHTS assay to identify small molecule agonists of the sonic hedgehog signaling (Shh) pathway (AID 1259368; calls by dose curve;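 note: NIH/3T3-derived 3T3Gli1-Luc cells carrying a stable Gli1-driven firefly luciferase reporter; series mostly up to about 92 µM; nearly all actives have a fitted effect of over 15% in size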)
In short: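 Luminescent signal was taken as a measure of Gli1-controlled luciferase expression in stably transfected NIH/3T3-derived cells that had been treated for 24 hr with compounds delivered in DMSO.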

[2] = qHTS assay to identify small molecule antagonists of the sonic hedgehog signaling (Shh) pathway (AID 1259369; calls by dose curve; note: nearly all actives have a fitted effect of over 45% in size)
In short: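 Screening used 3T3Gli1-Luc cells at 2,000 per well, compounds delivered in DMSO, and conditioned medium as agonist stimulus; plates incubated 24hr at 37 C and 5% CO2 before a 30min luciferase step.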

[3] = qHTS assay to identify small molecule agonists of the androgen receptor (AR) signaling pathway in the presence of an antagonist - cell viability counter screen (AID 1259379);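 note: MDA-kb2 human breast cancer cells carrying an MMTV luciferase reporter; series mostly up to about 92 µM; nearly all actives have a fitted effect of over 25% in size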
In short: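 In MDA-kb2 cells (human breast carcinoma, MMTV-luciferase), compounds at 15 concentrations plus 3.0uM nilutamide; 16 hr, 37C, 0% CO2; CellTiter-Fluor fluorescence read for viability.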

[4] = qHTS assay to identify small molecule antagonists of the estrogen receptor beta (ER-beta) signaling pathway - cell viability counter screen (AID 1259382); note: nearly all actives have a fitted effect of over 55% in size; note: potency is the fitted concentration of half-maximal effect
In short: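 Tox21 10K library tested in qHTS format on ER-beta-bla HEK293T cells stimulated with 1nM E2; 16 hr treatment at 37C. Same-well CellTiter-Glo luminescence served as the cell viability measure.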

[5] = molecular target: Estrogen receptor (Homo sapiens) (UniProt P03372); assay: qHTS assay to identify small molecule agonists of the estrogen receptor alpha (ER-alpha) signaling pathway in the presence of an antagonist (AID 1259383; calls by dose curve; note: top concentration of the series differs between compounds; nearly all actives have a fitted effect of over 15% in size)
In short: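 In VM7Luc4E2 cells, 4,000 per well, compounds at 15 concentrations were co-incubated 22hr at 37C with 10.0nM final ICI-182,780. Luminescence from the stably transfected 4×ERE-luciferase reporter was recorded 30min after ONE-Glo addition.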

[6] = qHTS assay to identify small molecule agonists or antagonists of the thyroid stimulating hormone receptor (TSHR) signaling pathway - wild type cell line counter screen (AID 1259384; calls by dose curve)
In short: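 Wild-type HEK293 cells were plated 18 h at 37 C/5% CO2, pin-dosed with compound plus Ro20-1724 medium, held 30 min at room temperature, then given cAMP-d2 and anti-cAMP-cryptate; fluorescence was read after 1 h. Fifteen concentrations, triplicate.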

[7] = molecular target: Thyrotropin receptor (Homo sapiens) (UniProt P16473); assay: qHTS assay to identify small molecule antagonists of the thyroid stimulating hormone receptor (TSHR) signaling pathway (AID 1259385; calls by dose curve; note: nearly all actives have a fitted effect of over 20% in size)
In short: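 TSHR-HEK293 cells were plated and held 18 h at 37C/5% CO2, then given compound plus Ro20-1724 and stimulated with TSH at 1.5 ng/mL final. After 30 min at room temperature, cAMP was detected with cAMP-d2/anti-cAMP-cryptate (1 h) by fluorescence.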

[8] = qHTS assay to identify small molecule agonists of the estrogen receptor alpha (ER-alpha) signaling pathway in the presence of an antagonist - cell viability counter screen (AID 1259386);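 note: series mostly up to about 92 µM; cells exposed to compounds for 22 h at 37 °C before the viability read; nearly all actives have a fitted effect of over 30% in size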
In short: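 Fluorescent CellTiter-Fluor viability signal from VM7Luc4E2 cells, with the reagent added during the final hour of a 22hr compound exposure at 37C in the presence of 10.0nM ICI-182,780.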

[9] = molecular target: Progesterone receptor (Homo sapiens) (UniProt P06401); assay: qHTS assay to identify small molecule agonists of the progesterone receptor (PR) signaling pathway (AID 1346784; calls by dose curve; note: nearly all actives have a fitted effect of over 30% in size)
In short: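 HEK 293T PR-UAS-bla reporter cells, 2% charcoal-stripped FBS; 6 hr settle at 37C/5% CO2, compound (DMSO) 16 hr, LiveBLAzer B/G FRET substrate 2 hr RT, fluorescence intensity read.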

[10] = molecular target: Progesterone receptor (Homo sapiens) (UniProt P06401); assay: qHTS assay to identify small molecule antagonists of the progesterone receptor (PR) signaling pathway (AID 1346795; active = well fitted inhibition curve with a large enough effect in the signal ratio in the repeat runs, not every such curve was filed as active; the % refers to the signal ratio)
In short: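 Beta-lactamase reporter, HEK293T PR-UAS-bla line; 2% charcoal-stripped FBS; 6 hr pre-incubation, 37C/5% CO2. Compound + R5020 1 nM final, 16 hr. LiveBLAzer B/G FRET substrate, 2 hr RT; fluorescence intensity read.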

[11] = qHTS assay to identify small molecule agonists of the progesterone receptor (PR) signaling pathway - cell viability counter screen (AID 1346799; calls by dose curve; note: nearly all actives have a fitted effect of over 45% in size; note: potency is the fitted concentration of half-maximal effect)
In short: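 HEK293T PR-UAS-bla, 3,000 cells/well, 2% charcoal-stripped FBS; 6 h settle, compound 16 h at 37C/5% CO2; LiveBLAzer 2 h RT, then CellTiter-Glo 30 min RT, luminescence read.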

[12] = qHTS assay to identify small molecule antagonists of the TGF-beta/Smad signaling pathway - cell viability counter screen (AID 1346824); note: nearly all actives have a fitted effect of over 50% in size
In short: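 SBE-bla HEK 293T cells were plated overnight at 37 C, then given compounds in DMSO plus TGF-beta1 (added as 0.25 ng/mL solution) for 5 hr. After the bla read, CellTiter-Glo was added to the same wells and luminescence read after 30 min at room temperature.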

[13] = qHTS assay to identify small molecule agonists of the TGF-beta/Smad signaling pathway (AID 1346859; active = well fitted activation curve with a large enough effect in the signal ratio in the repeat runs, not every such curve was filed as active; the % refers to the signal ratio; note: series mostly up to about 77 µM)
In short: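 Read-out: fluorescence at 460 and 530 nm (405 nm excitation) after a 2 hr room-temperature incubation with beta-lactamase FRET substrate. SBE-bla HEK 293T cells had been treated with test compounds for 5 hr at 37 C.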

[14] = molecular target: Thyrotropin-releasing hormone receptor (Homo sapiens) (UniProt P34981); assay: qHTS assay to identify small molecule antagonists of the thyrotropin-releasing hormone receptor (TRHR) signaling pathway (AID 1346877; active = well fitted inhibition curve with a large enough effect in the repeat runs, not every such curve was filed as active; note: series mostly up to about 51 µM)
In short: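 In this cell-based calcium flux format, HEK293 cells expressing TRHR received test compound for 5 min before the agonist TRH (1 nM final). Dye loading lasted 2 h at 37 °C.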

[15] = molecular target: Estrogen receptor beta (Homo sapiens) (UniProt Q92731); assay: qHTS assay to identify small molecule agonists of the estrogen receptor beta (ER-beta) signaling pathway (AID 1259377; active = well fitted activation curve with a large enough effect in the signal ratio in the repeat runs, not every such curve was filed as active; the % refers to the signal ratio)
In short: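 Beta-lactamase reporter readout: fluorescence of LiveBLAzer B/G FRET substrate after 2 h at room temperature, following 16 h compound treatment of ER-beta-UAS-bla HEK293T cells at 37C in 2% charcoal-stripped FBS medium.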

[16] = molecular target: Estrogen receptor beta (Homo sapiens) (UniProt Q92731); assay: qHTS assay to identify small molecule antagonists of the estrogen receptor beta (ER-beta) signaling pathway (AID 1259378; active = well fitted inhibition curve with a large enough effect in the signal ratio in the repeat runs, not every such curve was filed as active; the % refers to the signal ratio)
In short: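 ER-beta-UAS-bla HEK293T (GripTite) cells in 2% charcoal-stripped FBS medium were preincubated 6 hr at 37C, dosed with compound, then stimulated with 1 nM E2 (final) for 16 hr; beta-lactamase reporter read by B/G FRET fluorescence after 2 hr substrate loading.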

[17] = qHTS assay to identify small molecule agonists of the estrogen receptor beta (ER-beta) signaling pathway - cell viability counter screen (AID 1259380); note: nearly all actives have a fitted effect of over 30% in size; note: potency is the fitted concentration of half-maximal effect
In short: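 Viability of ER-beta-UAS-bla HEK293T cells was determined by CellTiter-Glo luminescence following 16 hr treatment with test compounds at 37C.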

[18] = qHTS assay to identify small molecule antagonists of the progesterone receptor (PR) signaling pathway - cell viability counter screen (AID 1346798); note: nearly all actives have a fitted effect of over 50% in size; note: potency is the fitted concentration of half-maximal effect
In short: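 Luminescence readout (CellTiter-Glo, 30 min, RT) of viability in PR-UAS-bla HEK293T cells exposed to compound and R5020 agonist for 16 hr at 37C, 5% CO2; run in the same wells as the beta-lactamase reporter read.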

[19] = qHTS assay to identify small molecule agonists of the TGF-beta/Smad signaling pathway - cell viability counter screen (AID 1346829); note: top concentration of the series differs between compounds; nearly all actives have a fitted effect of over 45% in size
In short: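 Same-well cytotoxicity: CellTiter-Glo added after the 2 hr room-temperature beta-lactamase substrate step, luminescence measured 30 min later; cells had 5 hr of compound at 37 C.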

[20] = molecular target: Androgen receptor (Homo sapiens) (UniProt P10275); assay: qHTS assay to identify small molecule agonists of the androgen receptor (AR) signaling pathway in the presence of an antagonist (AID 1259381; calls by dose curve; note: nearly all actives have a fitted effect of over 15% in size)
In short: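 Here, 15-concentration compound series were pin-transferred onto MDA-kb2 MMTV-luciferase cells already dosed with nilutamide (3.0uM final). After 16hr at 37C, ONE-Glo was added and luminescence read 30min later at room temperature.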

Measured: Potency

Sequence of Estrogen receptor (Homo sapiens) (P03372 whole entry, looked up): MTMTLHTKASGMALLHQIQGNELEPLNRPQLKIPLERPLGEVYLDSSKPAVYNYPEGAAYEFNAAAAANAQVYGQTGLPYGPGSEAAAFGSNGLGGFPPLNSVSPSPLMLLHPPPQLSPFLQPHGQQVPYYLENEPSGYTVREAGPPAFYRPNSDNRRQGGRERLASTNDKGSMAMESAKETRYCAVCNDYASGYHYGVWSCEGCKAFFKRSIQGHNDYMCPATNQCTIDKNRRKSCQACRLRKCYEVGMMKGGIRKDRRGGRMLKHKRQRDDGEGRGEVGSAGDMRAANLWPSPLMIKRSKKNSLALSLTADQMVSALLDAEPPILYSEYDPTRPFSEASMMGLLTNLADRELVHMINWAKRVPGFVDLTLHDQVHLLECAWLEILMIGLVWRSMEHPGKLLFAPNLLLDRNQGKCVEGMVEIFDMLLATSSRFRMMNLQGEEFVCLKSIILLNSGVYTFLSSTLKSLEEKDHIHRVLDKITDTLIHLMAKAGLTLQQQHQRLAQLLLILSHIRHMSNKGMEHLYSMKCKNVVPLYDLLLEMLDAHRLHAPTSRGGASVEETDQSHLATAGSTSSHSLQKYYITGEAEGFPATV
Sequence of Thyrotropin receptor (Homo sapiens) (P16473 whole entry, looked up): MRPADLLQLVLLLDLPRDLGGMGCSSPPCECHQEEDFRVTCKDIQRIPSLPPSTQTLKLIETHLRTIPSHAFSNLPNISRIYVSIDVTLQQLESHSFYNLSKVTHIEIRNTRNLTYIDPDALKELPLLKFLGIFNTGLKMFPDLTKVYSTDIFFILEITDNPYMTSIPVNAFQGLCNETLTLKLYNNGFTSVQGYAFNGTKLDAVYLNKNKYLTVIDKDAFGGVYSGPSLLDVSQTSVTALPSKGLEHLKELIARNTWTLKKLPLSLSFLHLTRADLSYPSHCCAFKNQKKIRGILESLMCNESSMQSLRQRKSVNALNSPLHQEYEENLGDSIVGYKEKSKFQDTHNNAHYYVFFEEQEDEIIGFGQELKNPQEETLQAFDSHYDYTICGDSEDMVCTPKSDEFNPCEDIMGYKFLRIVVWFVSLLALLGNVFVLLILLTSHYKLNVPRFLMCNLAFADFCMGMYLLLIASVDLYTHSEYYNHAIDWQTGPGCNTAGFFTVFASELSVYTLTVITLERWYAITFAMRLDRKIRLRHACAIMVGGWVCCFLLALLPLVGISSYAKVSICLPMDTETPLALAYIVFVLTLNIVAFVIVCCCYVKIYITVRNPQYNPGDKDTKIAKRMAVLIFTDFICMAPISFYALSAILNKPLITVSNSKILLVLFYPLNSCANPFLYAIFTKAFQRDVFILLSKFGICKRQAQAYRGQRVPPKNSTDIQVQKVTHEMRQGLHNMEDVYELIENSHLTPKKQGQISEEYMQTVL
Sequence of Estrogen receptor beta (Homo sapiens) (Q92731 whole entry, looked up): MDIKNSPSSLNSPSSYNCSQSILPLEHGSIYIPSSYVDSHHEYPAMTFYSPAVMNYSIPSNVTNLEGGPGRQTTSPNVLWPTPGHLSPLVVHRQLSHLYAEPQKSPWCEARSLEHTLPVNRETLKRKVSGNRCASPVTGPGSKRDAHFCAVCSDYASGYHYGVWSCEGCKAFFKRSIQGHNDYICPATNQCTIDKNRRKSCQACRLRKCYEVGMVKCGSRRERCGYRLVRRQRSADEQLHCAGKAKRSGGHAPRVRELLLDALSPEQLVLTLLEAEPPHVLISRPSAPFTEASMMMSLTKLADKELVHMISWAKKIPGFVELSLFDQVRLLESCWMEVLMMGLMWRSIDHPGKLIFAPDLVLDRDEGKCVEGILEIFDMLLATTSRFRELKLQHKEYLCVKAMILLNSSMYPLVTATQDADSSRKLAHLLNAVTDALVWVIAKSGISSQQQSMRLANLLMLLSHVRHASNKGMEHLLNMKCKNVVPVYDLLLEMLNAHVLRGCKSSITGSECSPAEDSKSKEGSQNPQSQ
Sequence of Progesterone receptor (Homo sapiens) (P06401 whole entry, looked up): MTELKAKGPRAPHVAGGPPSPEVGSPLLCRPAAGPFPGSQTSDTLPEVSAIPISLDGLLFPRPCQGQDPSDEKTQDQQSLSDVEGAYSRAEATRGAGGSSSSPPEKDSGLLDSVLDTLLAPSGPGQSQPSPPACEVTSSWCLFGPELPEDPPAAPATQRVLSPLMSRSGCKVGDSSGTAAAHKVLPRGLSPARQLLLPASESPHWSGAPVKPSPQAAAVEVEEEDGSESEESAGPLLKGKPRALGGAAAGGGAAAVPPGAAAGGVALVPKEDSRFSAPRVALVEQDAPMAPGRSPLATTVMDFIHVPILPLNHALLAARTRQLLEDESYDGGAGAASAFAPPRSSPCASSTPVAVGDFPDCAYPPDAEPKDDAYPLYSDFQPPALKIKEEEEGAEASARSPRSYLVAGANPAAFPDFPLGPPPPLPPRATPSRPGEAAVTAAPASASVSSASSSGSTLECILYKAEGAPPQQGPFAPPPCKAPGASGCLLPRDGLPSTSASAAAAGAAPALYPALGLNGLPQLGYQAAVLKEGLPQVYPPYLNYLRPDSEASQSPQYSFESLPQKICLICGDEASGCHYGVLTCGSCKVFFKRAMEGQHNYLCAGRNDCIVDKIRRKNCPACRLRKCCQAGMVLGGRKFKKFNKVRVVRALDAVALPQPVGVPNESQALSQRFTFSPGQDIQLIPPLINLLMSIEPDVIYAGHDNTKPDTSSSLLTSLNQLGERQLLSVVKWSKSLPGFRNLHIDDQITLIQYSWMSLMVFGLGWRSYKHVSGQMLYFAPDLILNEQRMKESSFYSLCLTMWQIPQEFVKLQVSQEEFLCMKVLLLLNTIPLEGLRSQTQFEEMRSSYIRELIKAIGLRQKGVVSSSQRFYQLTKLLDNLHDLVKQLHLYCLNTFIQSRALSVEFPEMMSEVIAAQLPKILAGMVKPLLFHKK
Sequence of Androgen receptor (Homo sapiens) (P10275 whole entry, looked up): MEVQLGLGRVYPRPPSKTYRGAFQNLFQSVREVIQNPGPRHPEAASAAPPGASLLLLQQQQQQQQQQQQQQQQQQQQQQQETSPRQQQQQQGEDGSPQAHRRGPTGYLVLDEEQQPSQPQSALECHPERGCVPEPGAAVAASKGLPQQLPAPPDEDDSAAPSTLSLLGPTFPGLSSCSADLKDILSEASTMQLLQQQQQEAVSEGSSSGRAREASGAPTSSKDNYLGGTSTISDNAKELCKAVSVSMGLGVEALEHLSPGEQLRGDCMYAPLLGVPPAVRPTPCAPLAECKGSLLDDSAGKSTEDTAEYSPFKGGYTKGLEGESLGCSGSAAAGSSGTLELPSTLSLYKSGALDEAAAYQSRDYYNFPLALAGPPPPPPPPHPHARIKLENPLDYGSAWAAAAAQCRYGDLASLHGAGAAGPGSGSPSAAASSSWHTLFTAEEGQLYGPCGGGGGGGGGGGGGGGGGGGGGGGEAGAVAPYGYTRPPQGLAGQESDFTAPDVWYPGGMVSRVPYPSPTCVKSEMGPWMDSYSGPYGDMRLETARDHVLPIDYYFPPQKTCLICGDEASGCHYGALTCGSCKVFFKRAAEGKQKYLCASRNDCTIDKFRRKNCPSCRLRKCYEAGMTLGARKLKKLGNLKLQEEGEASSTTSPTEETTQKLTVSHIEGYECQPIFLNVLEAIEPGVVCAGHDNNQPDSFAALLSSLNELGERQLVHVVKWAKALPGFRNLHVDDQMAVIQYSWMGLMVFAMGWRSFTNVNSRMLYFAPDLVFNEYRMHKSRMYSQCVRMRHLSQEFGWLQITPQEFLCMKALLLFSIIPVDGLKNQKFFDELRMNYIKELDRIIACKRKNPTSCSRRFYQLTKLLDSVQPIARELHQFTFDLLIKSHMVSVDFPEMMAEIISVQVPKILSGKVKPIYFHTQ
Sequence of Thyrotropin-releasing hormone receptor (Homo sapiens) (P34981 whole entry, looked up): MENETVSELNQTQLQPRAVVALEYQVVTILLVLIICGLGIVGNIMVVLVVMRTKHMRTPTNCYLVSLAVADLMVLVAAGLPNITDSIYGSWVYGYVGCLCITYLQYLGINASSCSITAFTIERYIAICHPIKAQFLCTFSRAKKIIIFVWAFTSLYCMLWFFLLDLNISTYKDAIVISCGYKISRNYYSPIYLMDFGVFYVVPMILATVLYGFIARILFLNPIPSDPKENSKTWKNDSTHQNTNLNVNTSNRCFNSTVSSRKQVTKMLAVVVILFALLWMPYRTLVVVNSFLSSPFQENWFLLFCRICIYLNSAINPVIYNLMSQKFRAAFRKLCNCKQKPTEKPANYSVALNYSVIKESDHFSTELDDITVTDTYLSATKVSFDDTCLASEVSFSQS

CCCC(C)C(=O)O (stereo unspecified)
active: [4] 37 µM | [11] 18.5 µM
not listed: [15] | [16] | [17] | [18] | [19] | [20]
inactive: all other assays above

CCCCc1ccc(N)cc1
not listed: [2] | [14] | [20]
inactive: all other assays above

CC(C)c1cccc(C(C)C)c1N
not listed: [4] | [6] | [7] | [15] | [16] | [20]
inactive: all other assays above

CCOC(=O)Cn1c(=O)sc2cccc(Cl)c21
not listed: [2] | [8] | [10] | [17] | [20]
inactive: all other assays above

O=S(=O)(c1cccc2cnccc12)N1CCCNCC1
not listed: [2] | [8] | [10] | [17] | [20]
inactive: all other assays above

CCCCCCOC(=O)c1ccccc1O
active: [18] 24.3 µM
not listed: [9] | [10] | [11] | [15] | [16] | [17]
inactive: all other assays above

C#CC(O)C(CC)CCCC (stereo unspecified)
not listed: [2] | [5] | [16]
inactive: all other assays above

C=CCOc1nc(OCC=C)nc(OCC=C)n1
not listed: [2] | [5] | [20]
inactive: all other assays above

COc1ccc(NC(C)=O)cc1
not listed: [2] | [5] | [8] | [10] | [14]
inactive: all other assays above

CCCOCC(C)OCC(C)O (stereo unspecified)
not listed: [2] | [5] | [8] | [11] | [19]
inactive: all other assays above

CCCCCC[C@@H](CCC)C(=O)O
not listed: [2] | [11] | [17] | [20]
inactive: all other assays above

CCN1CCN(c2cc3c(cc2F)c(=O)c(C(=O)O)cn3C2CC2)CC1
not listed: [2] | [5] | [13]
inactive: all other assays above

CC(C)c1ccc2oc3nc(N)c(C(=O)O)cc3c(=O)c2c1
active: [17] 23.7 µM
not listed: [4] | [6] | [13] | [15] | [16] | [20]
inactive: all other assays above

CC(C=O)Cc1ccc(C(C)C)cc1 (stereo unspecified)
not listed: [2] | [4] | [5] | [19] | [20]
inactive: all other assays above

COc1ccc2cc(C=O)ccc2c1
not listed: [2] | [10] | [15] | [16] | [19]
inactive: all other assays above

NC(N)=NS(=O)(=O)c1ccc(N)cc1
not listed: [1] | [11] | [14] | [19]
inactive: all other assays above
